# Results: PubChem BioAssay AID743129 (Broad Institute, 2013)
# Results with a measured potency or affinity are listed apart. Unmarked numbers belong to inactive results. Active and inactive are the calls of the source.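 The calls were made as follows: active = cytotoxic compounds whose fitted half-maximal concentration is at most twice the highest valid tested dose; inconclusive = flat curve with 30 to 70% cell loss, or poor fit; inactive = the rest, including signal rising instead of falling.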
# Assay: viability loss in HepG2 hepatoma cells – cell-based, ATP luminescence, dry powder, set 2, cytotoxicity control, dose response (AID 743129)
# Settings: ATP luminescence (CellTiter-Glo), 72 h; series mostly up to 26 µM; activity change, negative = cytotoxicity: at the top concentration
Compound,"activity change, negative = cytotoxicity",outcome
CCOC(=O)c1c(-c2ccc(F)cc2)csc1NC(=O)CN1CCN(C)CC1,21.1%,–
S=c1[nH]c2ccccc2n1CCOc1ccccc1,-11.9%,–
Cc1ccc2c(c1)[nH]c(=S)n2CCOc1ccccc1,29.2%,–
CCOC(=O)c1c(-c2ccc(F)cc2)csc1NC(=O)CN1CCN(CC)CC1,-0.94%,–
c1ccc(OCCn2cnc3ccccc32)cc1,-27.1%,–
Cc1ccc(OCCn2c(=S)[nH]c3ccccc32)c(C(C)C)c1,–,inactive
O=c1[nH]c2ccccc2n1CCOc1ccccc1,–,inactive
Fc1ccccc1OCCn1c(=S)[nH]c2ccccc21,-13%,–
Cc1cccc(OCCn2c(=S)[nH]c3cc(C(F)(F)F)ccc32)c1,-10.2%,–
COC(=O)C1=C(C)N(Cc2ccc(Br)cc2)C(=S)NC1c1ccc(F)cc1 (stereo not drawn),0.837%,–
COC(=O)C1=C(C)N(Cc2ccc(Br)cc2)C(=S)NC1c1ccc(OC)cc1 (stereo not drawn),-26.8%,–
CCOc1ccc(OCCn2c(=S)[nH]c3ccccc32)cc1,-26.2%,–
Cc1ccc(C(C)C)c(OCCn2c(=S)[nH]c3ccccc32)c1,39.7%,–
S=c1[nH]c2ccccc2n1CCOc1ccc(Cl)cc1,-7.15%,–
Cc1ccc(OCCn2c(=S)[nH]c3ccccc32)cc1,-23.9%,–
Cc1ccccc1OCCn1c(=S)[nH]c2ccccc21,-14.9%,–
Fc1cccc2c1[nH]c(=S)n2CCOc1ccccc1,12.8%,–
Cc1ccc(OCCn2c(C)nc3ccccc32)cc1,15%,–
S=c1[nH]c2cccc(Cl)c2n1CCOc1ccccc1,-3.38%,–
COC(=O)C1=C(C)N(Cc2ccc(Cl)cc2)C(=S)NC1c1ccc(Br)cc1 (stereo not drawn),-1.77%,–
COC(=O)C1=C(C)N(Cc2ccccc2)C(=S)NC1c1ccc(Br)cc1 (stereo not drawn),-2.68%,–
Cc1ccc(OCCn2cnc3ccccc32)cc1,-2.07%,–
CCOC(=O)c1c(-c2ccc(OC)cc2)csc1NC(=O)CN(C)CC(=O)N(C)C,6.85%,–
